This passage reports composite z-score and z-score results from PubChem BioAssay.

Calls of active or inactive are those of the source.

A short description of test [1]: small molecules captured by biotinylated probe aFSTL3 – biochemical, small-molecule microarray, fluorescence 635/667, stem cell growth factor project, primary screen (AID 1064).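 Note: measures binding of the biotinylated anti-FSTL3 antibody to printed compounds.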 The settings on record: higher = more signal.
Test [2] is described as follows: binders from COS7 lysate, DM2A8 probe, primary screen, torsin A project, cell lysate, small-molecule microarray, fluorescence 635/667 (AID 1065). The following applies: higher = more signal, COS7 lysate expressing mutant human TOR1A.
Test [3] can be described thus: small molecules captured by biotinylated probe aFGF2 – biochemical, small-molecule microarray, fluorescence 635/667, stem cell growth factor project, primary screen (AID 1067).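 Note: measures binding of biotinylated aFGF2 protein to printed compounds on slides; z-score merges feature fluorescence and signal-to-noise across triplicate slides.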 The following applies: higher = more signal.
The nature of test [4]: small molecules captured by biotinylated probe aFGF10 – biochemical, small-molecule microarray, fluorescence 635/667, stem cell growth factor project, primary screen (AID 1071).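 Note: score merges 667 nm spot intensity and signal to noise from triplicate slides.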 The settings on record: higher = more signal.
Test [5] deals with Neurogenic locus notch homolog protein 2 (Homo sapiens) (UniProt Q04721). Kind of test: small molecules binding Notch2 protein – biochemical, small-molecule microarray, 635 nm fluorescence, stem cell growth factors, primary screen (AID 1073). The following applies: higher = more signal.
The target in test [6] is Pro-neuregulin-1, membrane-bound isoform (Homo sapiens) (UniProt Q02297). In words: small molecules binding neuregulin-1 protein – biochemical, small-molecule microarray, fluorescence 635/667, psychiatric disease protein project, primary screen (AID 1075).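 Note: score combines 667 nm spot fluorescence with signal to noise.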 The settings on record: NRG1 binding, 635 nm fluorescence, higher = more signal.
The subject of test [7] is Neuregulin-1 EGF-like domain. Kind of test: small molecules binding NRG1 EGF domain – biochemical, small-molecule microarray, 635 nm fluorescence, primary screen (AID 1081).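 Note: binding of the protein to compounds printed on small-molecule microarray slides.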 The following applies: higher = more signal.
The nature of test [8]: FRG1 expression reporter modulators in myotubes – cell-based, C2C12 myotubes, firefly/Renilla luciferase, luminescence, FRG1 inhibition for FSHD, primary screen (AID 1084). The following applies: FRG1 promoter luciferase, higher = more signal, called active from +8 up or from −8 down.
Test [9] can be described thus: small molecules captured by biotinylated probe aFST – biochemical, small-molecule microarray, fluorescence 635/667, stem cell growth factor project, primary screen (AID 1086).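 Note: score merges 667 nm fluorescence with signal-to-noise of each printed compound spot.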 The settings on record: higher = more signal.
Test [10] can be described thus: binders of probe aHhip on microarray, primary screen, stem cell growth factor project, biochemical, small-molecule microarray, fluorescence 635/667 (AID 1087).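 Note: score merges spot fluorescence at 667nm with spot signal to noise ratio.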 The following applies: higher = more signal.
Test [11] deals with PRMT1 (protein arginine N-methyltransferase 1). Kind of test: small molecules binding arginine methyltransferase PRMT1 – biochemical, small-molecule microarray, 635 nm fluorescence, primary screen (AID 1088).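 Note: binding of Prmt1 protein to compounds spotted on small-molecule microarray slides.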 The settings on record: higher = more signal.
A short description of test [12]: growth effects on S. cerevisiae YJM789 – YJM789 clinical isolate, OD600, 24 h, basal, primary screen (AID 1089).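 Note: growth of clinical yeast isolate S. cerevisiae YJM 789 seeded 1000 cells per well; test concentration not given here.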 The following applies: higher = more signal, called active from +8 up or from −8 down.
Test [13] can be described thus: S. pombe growth modifiers, basal conditions – strain 972, OD600, 24 h, no modulator, primary screen (AID 1090).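 Note: basal condition with compound alone and no growth modifier present; test concentration not given here.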 The settings on record: S. pombe 972 growth, higher = more signal, called active from +8 up or from −8 down.
Test [14] can be described thus: budding yeast growth modifiers under rapamycin – strain BY4716, OD600, 96 h, primary screen (AID 1091). Note: test concentration not given here. The following applies: S. cerevisiae BY4716 + rapamycin, higher = more signal, called active from +8 up or from −8 down.
Test [15] has as its target Torsin-1A-interacting protein 2 (Homo sapiens) (UniProt Q8NFQ8). In words: small molecules binding lysate-expressed LULL1 – cell lysate, human LULL1 lysate, 635/667 nm fluorescence, primary screen (AID 1092).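 Note: score merges per-feature 667 nm fluorescence with signal-to-noise.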 The following applies: small-molecule microarray, hLULL1 lysate binding, 635 nm fluorescence; higher = more signal.
Test [16] in a line: optical density change of DRC41 E. coli – strain DRC41, OD650, 24 h, E. coli filamentation project, primary screen (AID 1093).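 Note: MC1000 strain lacking acrAB efflux and sulA so SOS filamentation is blocked; test concentration not given here.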 The following applies: E. coli DRC41 growth, higher = more signal, called active from +8 up or from −8 down.
Test [17] is described as follows: probe aLefty2 binding to arrayed compounds – biochemical, biotinylated probe, 635/667 nm fluorescence, primary screen (AID 1094).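 Note: score merges spot fluorescence near 667 nm with spot signal-to-noise ratio.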 The following applies: small-molecule microarray, higher = more signal.
In test [18] the test system is Noggin (protein binding on small-molecule microarray). Kind of test: small molecules binding Noggin protein – biochemical, 635/667 nm fluorescence, primary screen (AID 1095).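 Note: score merges 667 nm feature fluorescence with signal to noise over triplicate slides.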 The following applies: 635 nm fluorescence, higher = more signal.
The target in test [19] is Neurogenic locus notch homolog protein 3 (Homo sapiens) (UniProt Q9UM47). In words: small molecules binding NOTCH3 protein – biochemical, 635/667 nm fluorescence, primary screen (AID 1096). The settings on record: small-molecule microarray, 635 nm fluorescence, higher = more signal.
Test [20] in a line: probe aEGFR binding to arrayed compounds – biochemical, biotinylated probe, 635/667 nm fluorescence, primary screen (AID 1097).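 Note: probe is a biotinylated anti-EGFR antibody binding compounds printed on slides; score combines fluorescence near 667 nm and signal to noise of each spot.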 The settings on record: small-molecule microarray, higher = more signal.

Chain of Neurogenic locus notch homolog protein 2 (Homo sapiens) (Q04721 whole entry, looked up, canonical isoform): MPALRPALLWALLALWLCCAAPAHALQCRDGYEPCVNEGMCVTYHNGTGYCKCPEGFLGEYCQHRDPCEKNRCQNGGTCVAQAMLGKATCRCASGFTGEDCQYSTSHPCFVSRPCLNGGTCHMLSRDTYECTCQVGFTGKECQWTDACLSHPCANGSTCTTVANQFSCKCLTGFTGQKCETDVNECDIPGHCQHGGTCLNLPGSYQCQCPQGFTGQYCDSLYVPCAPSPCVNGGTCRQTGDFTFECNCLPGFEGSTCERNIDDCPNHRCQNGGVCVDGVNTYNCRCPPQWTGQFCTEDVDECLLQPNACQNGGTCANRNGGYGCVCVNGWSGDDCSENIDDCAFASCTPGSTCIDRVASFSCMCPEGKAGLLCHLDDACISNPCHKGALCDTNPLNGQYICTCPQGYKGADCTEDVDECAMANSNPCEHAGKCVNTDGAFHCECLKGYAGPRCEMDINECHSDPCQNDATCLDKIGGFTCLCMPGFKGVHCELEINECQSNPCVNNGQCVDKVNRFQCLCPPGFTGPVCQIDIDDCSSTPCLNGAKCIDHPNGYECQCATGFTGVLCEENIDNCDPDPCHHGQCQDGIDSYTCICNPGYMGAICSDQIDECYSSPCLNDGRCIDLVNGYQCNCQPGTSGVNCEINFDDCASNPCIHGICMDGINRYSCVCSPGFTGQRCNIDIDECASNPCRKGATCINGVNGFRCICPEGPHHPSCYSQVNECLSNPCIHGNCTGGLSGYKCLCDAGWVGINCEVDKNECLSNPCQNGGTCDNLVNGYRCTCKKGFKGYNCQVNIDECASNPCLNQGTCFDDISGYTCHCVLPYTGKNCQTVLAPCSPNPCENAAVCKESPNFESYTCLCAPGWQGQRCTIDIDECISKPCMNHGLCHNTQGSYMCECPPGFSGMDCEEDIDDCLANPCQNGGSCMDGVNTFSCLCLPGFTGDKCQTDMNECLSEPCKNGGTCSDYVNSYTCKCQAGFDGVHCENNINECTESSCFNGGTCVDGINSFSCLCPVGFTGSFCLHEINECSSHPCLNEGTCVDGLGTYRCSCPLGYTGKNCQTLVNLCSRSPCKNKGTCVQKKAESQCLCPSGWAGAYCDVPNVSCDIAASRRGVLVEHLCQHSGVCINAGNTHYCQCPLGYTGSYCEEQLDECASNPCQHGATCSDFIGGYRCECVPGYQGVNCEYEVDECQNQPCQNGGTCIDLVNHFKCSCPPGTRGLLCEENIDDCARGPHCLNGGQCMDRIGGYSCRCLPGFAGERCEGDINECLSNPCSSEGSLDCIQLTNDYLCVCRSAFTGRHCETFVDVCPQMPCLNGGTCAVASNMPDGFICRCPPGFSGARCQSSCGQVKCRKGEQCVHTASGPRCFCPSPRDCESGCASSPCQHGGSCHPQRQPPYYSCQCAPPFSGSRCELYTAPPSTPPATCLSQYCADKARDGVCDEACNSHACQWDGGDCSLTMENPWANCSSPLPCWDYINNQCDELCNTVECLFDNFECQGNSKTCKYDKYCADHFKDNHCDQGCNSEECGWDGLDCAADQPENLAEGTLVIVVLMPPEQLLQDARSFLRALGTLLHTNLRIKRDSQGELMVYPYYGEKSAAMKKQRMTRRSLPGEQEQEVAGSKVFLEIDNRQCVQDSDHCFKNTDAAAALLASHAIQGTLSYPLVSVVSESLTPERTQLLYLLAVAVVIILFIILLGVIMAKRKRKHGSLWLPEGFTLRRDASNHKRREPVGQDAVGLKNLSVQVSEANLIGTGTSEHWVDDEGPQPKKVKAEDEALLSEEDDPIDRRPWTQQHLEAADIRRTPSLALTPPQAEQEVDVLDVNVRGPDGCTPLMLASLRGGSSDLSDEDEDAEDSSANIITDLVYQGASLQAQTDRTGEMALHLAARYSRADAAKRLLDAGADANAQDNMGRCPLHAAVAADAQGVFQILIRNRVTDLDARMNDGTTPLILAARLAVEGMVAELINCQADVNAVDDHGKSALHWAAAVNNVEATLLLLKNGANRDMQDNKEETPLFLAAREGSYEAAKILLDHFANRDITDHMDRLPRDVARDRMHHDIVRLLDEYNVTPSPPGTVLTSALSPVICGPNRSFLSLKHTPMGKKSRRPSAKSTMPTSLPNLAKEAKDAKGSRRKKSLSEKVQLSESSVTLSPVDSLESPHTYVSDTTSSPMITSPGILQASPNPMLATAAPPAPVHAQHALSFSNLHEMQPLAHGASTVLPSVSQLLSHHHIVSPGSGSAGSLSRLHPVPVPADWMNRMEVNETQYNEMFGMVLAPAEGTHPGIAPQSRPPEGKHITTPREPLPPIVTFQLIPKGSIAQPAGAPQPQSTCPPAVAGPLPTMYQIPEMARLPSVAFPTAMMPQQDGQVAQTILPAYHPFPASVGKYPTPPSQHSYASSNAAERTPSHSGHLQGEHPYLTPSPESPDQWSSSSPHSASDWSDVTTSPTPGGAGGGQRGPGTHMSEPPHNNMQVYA
Chain of Pro-neuregulin-1, membrane-bound isoform (Homo sapiens) (Q02297 whole entry, looked up, the tested form may be a part, canonical isoform): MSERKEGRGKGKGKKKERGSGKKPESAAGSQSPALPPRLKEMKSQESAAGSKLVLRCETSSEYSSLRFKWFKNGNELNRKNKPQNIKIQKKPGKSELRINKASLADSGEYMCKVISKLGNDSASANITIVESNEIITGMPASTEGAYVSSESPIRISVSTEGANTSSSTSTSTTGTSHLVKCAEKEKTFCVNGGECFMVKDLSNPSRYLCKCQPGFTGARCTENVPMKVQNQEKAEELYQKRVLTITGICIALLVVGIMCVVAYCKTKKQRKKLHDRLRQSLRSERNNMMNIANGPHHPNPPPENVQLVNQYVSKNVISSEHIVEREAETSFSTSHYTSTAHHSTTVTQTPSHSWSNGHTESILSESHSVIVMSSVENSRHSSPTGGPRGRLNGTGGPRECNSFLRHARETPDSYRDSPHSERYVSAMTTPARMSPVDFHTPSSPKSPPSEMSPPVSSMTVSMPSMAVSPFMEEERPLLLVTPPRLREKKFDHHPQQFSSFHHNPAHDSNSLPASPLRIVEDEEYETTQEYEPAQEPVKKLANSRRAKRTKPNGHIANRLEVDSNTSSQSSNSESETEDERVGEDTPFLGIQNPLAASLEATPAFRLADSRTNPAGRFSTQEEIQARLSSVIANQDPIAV
Chain of Torsin-1A-interacting protein 2 (Homo sapiens) (Q8NFQ8 whole entry, looked up): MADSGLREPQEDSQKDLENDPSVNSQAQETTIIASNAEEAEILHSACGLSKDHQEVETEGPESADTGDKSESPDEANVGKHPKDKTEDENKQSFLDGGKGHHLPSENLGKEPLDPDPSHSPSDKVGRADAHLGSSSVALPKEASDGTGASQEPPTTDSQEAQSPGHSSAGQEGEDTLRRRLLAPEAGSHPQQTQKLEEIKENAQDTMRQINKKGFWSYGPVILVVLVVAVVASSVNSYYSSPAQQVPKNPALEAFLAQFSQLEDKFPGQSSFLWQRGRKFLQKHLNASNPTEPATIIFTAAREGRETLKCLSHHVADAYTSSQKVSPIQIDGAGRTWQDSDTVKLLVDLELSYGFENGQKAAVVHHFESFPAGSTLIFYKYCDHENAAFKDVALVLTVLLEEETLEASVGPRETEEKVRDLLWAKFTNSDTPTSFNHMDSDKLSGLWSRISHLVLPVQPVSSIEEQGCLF

Regarding `COC(=O)c1c2oc(c1C(=O)OC)C(=O)N[C@H](Cc1ccccc1)Cn1cc(nn1)C1(CCCCC1)NC(=O)N[C@H](CO)CC2`, the composite z-score in test [1] is -0.194; in [2] it was 0.112; in test [3], -0.0561; in [4], 0.399; in [5], -0.0222; in [6] it was 0.657. Besides, the composite z-score in test [7] was 0.647; in [9], -0.259; in test [10], -0.0102; in [11] it was 0.286; in [15] it was 1.46; in [17], -0.124. The composite z-score in test [18] is 0.292; in test [19], -0.147; in [20], -0.158. Further, the z-score was -1.12 (inactive) in [8]; 1.92 (inactive) in [12]; -0.261 (inactive) in test [13]; -0.691 (inactive) in test [14]; 2.01 (inactive) in test [16].
`CCCCN1CC=CC23O[C@@H]4C=CCCOC(=O)C4[C@H]2C(=O)N(CCO)[C@@H]3C1=O` (stereo not given in full): the composite z-score is 0.18 in [1]; -0.881 in [2]; -0.276 in test [3]; 1.02 in test [4]; -1.29 in test [5]; -0.944 in test [6]. Besides, the composite z-score in test [7] is -0.397; in [9], -1.01; in test [10], 0.176; in [11], -0.0141; in test [15] it was -0.248; in test [17] it was -0.182. For the same compound, the composite z-score in test [18] was 0.132; in test [19] it was -0.414; in test [20] it was -0.167. The z-score in test [8] was -0.183 (inactive); in test [12], -0.207 (inactive); in test [13], -0.492 (inactive); in test [14], -0.19 (inactive); in test [16], 1.5 (inactive).
As for `C=CC[C@]1(C(N)=O)N=C(c2ccc(OCCCO)cc2)O[C@H]1c1ccccc1N=[N+]=[N-]`, the composite z-score is 0.951 in test [1]; -0.385 in test [2]; 0.087 in [3]; 0.672 in test [4]; 0.737 in test [5]; 1.8 in [6]. For the same compound, the composite z-score was 1.06 in test [7]; 1.69 in test [9]; -0.306 in test [10]; 1.37 in [11]; 3.33 in [15]; 0.239 in [17]. For the same compound, the composite z-score in [18] was 0.301; in [19], 0.923; in [20], 0.0049. Further, the z-score was 2.63 (inactive) in [8]; 0.344 (inactive) in test [12]; -1.3 (inactive) in [13]; 0.673 (inactive) in [14]; 1.94 (inactive) in test [16].
For the compound `CCCCC(=C=CC[C@@H](O)c1ccccc1OCCO)C[C@@H](O)c1ccccn1`, the composite z-score in [1] is 0.0106; in [2], 0.362; in [3], -0.102; in test [4] it was 0.23; in [5], 0.418; in test [6], 0.69. Also, the composite z-score was 0.327 in test [7]; -0.0288 in [9]; -0.0645 in test [10]; 1.35 in test [11]; 2.3 in test [15]; -0.119 in test [17]. For the same compound, the composite z-score was 0.191 in test [18], 0.311 in test [19] and -0.0238 in [20]. For the same compound, the z-score in [8] was -1.14 (inactive); in [12] it was 0.0466 (inactive); in test [13], -0.314 (inactive); in test [14], -1.14 (inactive); in test [16] it was 0.0399 (inactive).
For `O=C(N1CCOCC1)[C@]1(CCS(=O)(=O)c2ccccc2)N=C(c2ccc(OCCCO)cc2)O[C@@H]1c1ccccc1`, the composite z-score was 0.217 in test [1]; 2.19 in test [2]; -0.0667 in test [3]; 0.479 in [4]; 1.22 in [5]; 1.94 in test [6]. The composite z-score was 1.3 in test [7]; 1.31 in [9]; -0.0994 in test [10]; 1.45 in [11]; 3.26 in test [15]; 0.227 in test [17]. Also, the composite z-score in test [18] amounted to 0.0673; in [19], 1.08; in test [20], 0.0727. Besides, the z-score in test [8] is -1.49 (inactive); in [12], 0.825 (inactive); in [13], 0.778 (inactive); in test [14], 2.98 (inactive); in test [16], 1.14 (inactive).
For `O=C(CS)NCCCCCCNC(=O)[C@H]1C[C@H]2C(=O)NCC(=O)N2[C@H]1c1cccc(OCCO)c1`, the composite z-score in test [1] is -0.0511; in [2], 0.0436; in [3], -0.0488; in test [4] it was 0.22; in test [5] it was 0.166; in test [6], 1.36. The composite z-score was found to be 1.36 in test [7]; 0.0909 in test [9]; 0.0024 in test [10]; 0.863 in test [11]; 2.47 in test [15]; 0.0657 in [17]. Further, the composite z-score was 0.6 in test [18], 0.471 in test [19] and -0.0612 in test [20]. Further, the z-score is 0.525 (inactive) in test [8]; -0.573 (inactive) in test [12]; -0.372 (inactive) in test [13]; 0.585 (inactive) in [14]; 1.25 (inactive) in test [16].
As for `OCCCc1cc[n+](Cc2cc3c(cc2Br)OCO3)cc1`, the composite z-score in test [1] was 0.622; in [2], -0.226; in test [3], -0.116; in test [4], -0.782; in test [5] it was -0.914; in test [6], 1.23. Moreover, the composite z-score in [7] was 0.583; in test [9], -0.222; in [10], -0.383; in [11] it was 0.115; in [15], -0.0854; in test [17] it was 0.193. The composite z-score in test [18] is -0.617; in test [19] it was -0.785; in test [20] it was -0.12. Moreover, the z-score in test [8] is 0.584 (inactive); in [12] it was -0.41 (inactive); in test [13], -0.688 (inactive); in [14], -0.213 (inactive); in test [16] it was 0.0566 (inactive).
On to `C[C@]1(C(=O)NC2CC2)c2ccccc2C(=O)N(Cc2cc(F)cc(C(F)(F)F)c2)[C@H]1c1ccc(CO)cc1`, for which the composite z-score was -0.364 in test [1]; -0.035 in test [2]; -0.116 in test [3]; -0.636 in [4]; -1.13 in test [5]; 1.72 in [6]. Besides, the composite z-score is 1.37 in test [7]; -0.527 in [9]; -0.256 in [10]; 1.52 in test [11]; 3.29 in test [15]; -0.188 in test [17]. The composite z-score in [18] is -0.104; in test [19], 0.518; in test [20] it was -0.312. In addition, the z-score in [8] is -1.05 (inactive); in [12], 0.257 (inactive); in test [13], -0.194 (inactive); in test [14], 0.217 (inactive); in test [16], 0.299 (inactive).
Regarding `O=C(O)C1=CC[C@H]2C(=O)N(c3ccccc3)C(=O)[C@@H]12`, the composite z-score was 0.115 in [1]; -0.037 in test [2]; 0.0601 in test [3]; 0.676 in test [4]; 1.58 in test [5]; 0.42 in test [6]. Also, the composite z-score in test [7] amounted to 1.16; in test [9] it was 0.914; in [10], 0.0749; in test [11], 0.964; in test [15], 2.5; in test [17], 0.0694. In addition, the figures for the composite z-score in test [18], in [19] and in test [20] were -0.312, 1.06 and 0.186, respectively. In addition, the z-score in [8] is -0.127 (inactive); in test [12], 0.735 (inactive); in test [13], 1.38 (inactive); in test [14] it was 1.52 (inactive); in test [16], -0.148 (inactive).
In the case of `COC(=O)C1=CC(c2ccc(CO)cc2)=CC(C2CC2)N(Cc2cc3c(cc2Br)OCO3)C=C1C(=O)OC` (stereo not given), the composite z-score turned out to be 0.131 in test [1]; 1.64 in [2]; 0.214 in [3]; 1.25 in test [4]; 1.66 in test [5]; 1.97 in test [6]. Moreover, the composite z-score stood at 1.15 in test [7]; 0.559 in test [9]; 0.0278 in [10]; 1.54 in [11]; 2.87 in test [15]; 0.479 in [17]. Also, the composite z-score worked out at 0.092 in test [18], 1.11 in test [19] and 0.46 in test [20]. For the same compound, the z-score is -2.56 (inactive) in [8]; -0.644 (inactive) in test [12]; -2.47 (inactive) in test [13]; -2.01 (inactive) in [14]; 0.841 (inactive) in test [16].
